For orientation: Inhibition means the relative decrease from the control value, in per cent. Low readings indicate a response near the control, high ones a response far below the control.

Each structure is given as a SMILES string.

Common to all, as to format: functional
The test system of experiment [1] is Plasmodium falciparum. The experiment is described as follows: GSK_TCMDC: Inhibition of Plasmodium falciparum 3D7 in whole red blood cells, using parasite LDH activity as an index of growth. Test compounds present at 2uM.
Experiment [2] deals with Plasmodium falciparum. The experiment is described as follows: GSK_TCMDC: Inhibition of Plasmodium falciparum Dd2 in whole red blood cells, using parasite LDH activity as an index of growth. Test compounds present at 2uM.
The next experiment deals with HepG2. The experiment is described as follows: GSK_TCMDC: Percent inhibition of human HepG2 cell line. Test compounds present at 10uM.

With `O=C(NCCN1CCOCC1)c1ccc(CNC(=O)c2ccc(O)c(-c3ccc(Cl)c(Cl)c3)c2)cc1`, the Inhibition in the experiment with Plasmodium falciparum [1] came to 87%; with Plasmodium falciparum [2], 55%; in the experiment on HepG2, 3%.

For `COC(=O)CCCCCOc1cc(Cc2cnc(N)nc2N)cc(OC)c1OC`, the Inhibition is recorded as 90% with Plasmodium falciparum [1], 0% in the experiment on Plasmodium falciparum [2] and 0% with HepG2.

With `CN(C)c1nc(NCc2ccccc2)nc(N/N=C/c2cc([N+](=O)[O-])ccc2O)n1`, the figures for the Inhibition with Plasmodium falciparum [1], in the experiment on Plasmodium falciparum [2] and with HepG2 were 100%, 90% and 48%, respectively.

For `Cc1ccccc1OCCCN1CCN(CC(c2ccc(F)cc2)N2CCN(C(C)C)CC2)CC1.Cl` (stereo not drawn), the figures for the Inhibition in the experiment on Plasmodium falciparum [1], with Plasmodium falciparum [2] and in the experiment on HepG2 were 99%, 64% and 20%, respectively.

Regarding `Cc1ccc(Cl)c2sc(N3CCN(C(=O)c4ccc([N+](=O)[O-])o4)CC3)nc12`, the Inhibition is listed as 97% in the experiment on Plasmodium falciparum [1], 94% in the experiment with Plasmodium falciparum [2] and 21% in the experiment with HepG2.

Regarding `Nc1ccc2nc(C=Cc3ccc(Cl)cc3)[nH]c2c1`, the Inhibition is listed as 91% in the experiment on Plasmodium falciparum [1], 83% with Plasmodium falciparum [2] and 19% with HepG2.

On to `CCOC(=O)CNC(=O)N(CCN(Cc1ccccc1)C(=O)NCC(=O)OCC)Cc1ccccc1`, for which the Inhibition in the experiment with Plasmodium falciparum [1] stood at 98%; with Plasmodium falciparum [2], 0%; in the experiment on HepG2 it was 9%.

For `CCC(N)(C#Cc1ccc(-c2c(C)[nH]c(C)c(Br)c2=O)cc1)CC`, the Inhibition with Plasmodium falciparum [1] worked out at 97%; in the experiment on Plasmodium falciparum [2], 96%; in the experiment with HepG2, 0%.

In the case of `CC1CC(NCCCNc2cc(=O)c3ccccc3[nH]2)c2c1cc(Cl)c(Cl)c2Cl` (stereo not drawn), the Inhibition in the experiment on Plasmodium falciparum [1] is 98%; in the experiment on Plasmodium falciparum [2] it was 70%; with HepG2, 1%.

For the compound `CCCCN(CCCC)CCCCNc1c2ccccc2nc2ccccc12.Cl`, the Inhibition with Plasmodium falciparum [1] is listed as 100%; in the experiment with Plasmodium falciparum [2] it was 100%; with HepG2 it was 36%.

In the case of `O=C(N[C@@H](Cc1ccccc1)C(=O)NC1CCCCCC1)c1ccc(O)c(-c2cccc(C(F)(F)F)c2)c1`, the Inhibition came to 98% in the experiment on Plasmodium falciparum [1], 70% with Plasmodium falciparum [2] and 0% with HepG2.

For the origin of these results see ChEMBL document CHEMBL1157539, “Thousands of chemical starting points for antimalarial lead identification” (Nature, 2010).
